Experimental data taken from PubChem BioAssay (NCATS).
Results filed as inconclusive are left out. Calls of active or inactive are those of the source. Calls follow the shape of the dose curve; as a rule, active = well fitted curve in the direction sought with a large enough effect; inconclusive = small, poorly fitted or top-dose-only effect, or another doubt; inactive = no such curve, though single readings can be large; an effect the other way counts as inactive or inconclusive.

What was measured:
[1] = Primary fluorescence-based thiol-reactive (MSTI) qHTS assay for identification of artifact compounds. (AID 1845221); also: nearly all actives have a fitted effect of over 65% in size; also: potency is read from the fitted curve at half-maximal effect
Outline: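 In PBS pH 7.4 with 2% DMSO, each compound met 4 uM MSTI for one hour at ambient temperature, shielded from light, before fluorescence detection.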

[2] = test system: Nanoluciferase (engineered Oplophorus gracilirostris luciferase); assay: Primary Nanoluciferase (NLuc) qHTS assay for identification of artifact compounds. (AID 1845222);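 also: NLuc secreted into diluted conditioned medium of S16 cells; series mostly up to about 54 µM; 0% = DMSO and -100% = no enzyme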
Outline: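 NLuc from S16 cell medium (1:55) plus test compounds, 15 min, room temperature. Luminescence after Nano-Glo (1:100) addition, 5 min.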

[3] = Quantitative High-Throughput drug screen in 47 multiple myeloma cell lines against the NCATS MIPE library collection: Delta47_JCRB cell viability assay (AID 1918925; also: nearly all actives have a fitted effect of over 45% in size; also: potency is read from the fitted curve at half-maximal effect)
Outline: (§1)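 Relative luminescence from CellTiter-Glo served as the viability signal, referenced to DMSO-treated (100%) and cell-free medium (0%) controls. Treatment lasted 48 hours at 37C with 500 cells per well.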

[4] = Quantitative High-Throughput drug screen in 47 multiple myeloma cell lines against the NCATS MIPE library collection: EJM_DSMZ cell viability assay (AID 1918926; also: nearly all actives have a fitted effect of over 30% in size; also: potency is read from the fitted curve at half-maximal effect)
Outline: as §1

[5] = Quantitative High-Throughput drug screen in 47 multiple myeloma cell lines against the NCATS MIPE library collection: AMO1_DSMZ cell viability assay (AID 1918927; also: nearly all actives have a fitted effect of over 30% in size; also: potency is read from the fitted curve at half-maximal effect)
Outline: as §1

[6] = Quantitative High-Throughput drug screen in 47 multiple myeloma cell lines against the NCATS MIPE library collection: ARD_JJKsccE7 cell viability assay (AID 1918929; also: potency is read from the fitted curve at half-maximal effect;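 as to viability: 100% = DMSO-only wells and 0% = media-only wells without cells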)
Outline: as §1

[7] = Quantitative High-Throughput drug screen in 47 multiple myeloma cell lines against the NCATS MIPE library collection: Karpas620_DSMZ cell viability assay (AID 1918959); also: nearly all actives have a fitted effect of over 30% in size; also: potency is read from the fitted curve at half-maximal effect
Outline: (§2)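 Primary qHTS used for cherry-picking: cells at 500/well, library compounds for 48 h (37C, 5% CO2), luminescent ATP assay.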

[8] = Quantitative High-Throughput drug screen in 47 multiple myeloma cell lines against the NCATS MIPE library collection: FR4_PLB cell viability assay (AID 1918924; also: nearly all actives have a fitted effect of over 35% in size; also: potency is read from the fitted curve at half-maximal effect)
Outline: as §2

[9] = Primary redox qHTS assay for identification of artifact compounds. (AID 1845223);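 also: 0% = DMSO and 100% = reference compound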
Outline: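 Amplex Red (25 uM) and HRP (250 mU/mL) in HBSS, with compounds for 15 min, then 250 uM DTT for 30 min, room temperature, dark. Fluorescence 525/598 nm read; normalized to DMSO and 10 uM DA3003; Hill fit.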

[10] = Quantitative High-Throughput drug screen in 47 multiple myeloma cell lines against the NCATS MIPE library collection: ARP1_JJKsccF8 cell viability assay (AID 1918928; also: nearly all actives have a fitted effect of over 40% in size; also: potency is read from the fitted curve at half-maximal effect)
Outline: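 Luminescence from CellTiter-Glo, taken after 5 min at room temperature, reports cellular ATP as viability. Cells (500 per well) had been treated 48 h at 37 °C with MIPE 4.0 compounds, scaled between DMSO and medium-only controls.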

CCN1CCC(n2cc(CNc3cc(Cl)c4ncc(C#N)c(Nc5ccc(F)c(Cl)c5)c4c3)nn2)CC1
active: Potency [3] 14.8 µM | Potency [4] 10.5 µM | Potency [5] 6.62 µM | Potency [6] 5.9 µM | Potency [7] 5.9 µM
inactive: Potency [1] | Potency [2]

COc1nccc(-c2c(-c3ccc(F)cc3)ncn2C2CCC(O)CC2)n1 (configuration not stated)
active: Potency [6] 0.0083 µM
inactive: Potency [1] | Potency [2] | Potency [8] | Potency [7]

CC1(COc2ccc3c(c2)ncn3-c2ccc3cccc(N4CCC(N)CC4)c3n2)COC1
active: Potency [6] 5.9 µM
inactive: Potency [1] | Potency [2]

Cc1csc(-c2nnc(Nc3ccc(Oc4ncccc4-c4ccnc(N)n4)cc3)c3ccccc23)c1
inactive: Potency [2] | outcome [9]
active: Potency [8] 16.6 µM | Potency [3] 23.5 µM | Potency [5] 2.96 µM | Potency [10] 5.26 µM | Potency [6] 23.5 µM

CN1CCc2c(n(Cc3ccc(C(=O)NO)cc3)c3ccccc23)C1
inactive: Potency [2] | outcome [9]
active: Potency [8] 16.6 µM | Potency [3] 20.9 µM | Potency [10] 18.7 µM

Clc1ccc(C2(c3ccc(-c4cn[nH]c4)cc3)CCNCC2)cc1
inactive: Potency [2] | outcome [9]
active: Potency [8] 20.9 µM | Potency [3] 1.32 µM | Potency [4] 20.9 µM | Potency [10] 23.5 µM

COc1ccc(Cn2ccc3ccc(C(=O)NO)cc32)cc1
inactive: Potency [2] | outcome [9] | Potency [8] | Potency [7]
active: Potency [4] 20.9 µM | Potency [5] 16.6 µM

Nc1ccc(-c2ccc3ncc4ccc(=O)n(-c5cccc(C(F)(F)F)c5)c4c3c2)cn1
inactive: Potency [2] | outcome [9]

CNC(=O)c1c(-c2ccc(F)cc2)oc2cc(N(CCO)S(C)(=O)=O)c(C3CC3)cc12
active: Potency [8] 23.5 µM
inactive: Potency [2] | outcome [9]

COc1cc(Nc2nc3ccccc3nc2NS(=O)(=O)c2ccc(NC(=O)c3ccc(C)c(OC)c3)cc2)cc(OC)c1
inactive: Potency [2] | outcome [9]

O=S(=O)(O)c1ccc2cc(N=Nc3cc(S(=O)(=O)O)c4cccnc4c3O)ccc2c1
inactive: outcome [9] | Potency [5] | Potency [6] | Potency [7]
active: Potency [1] 0.15 µM | Potency [4] 16.6 µM | Potency [10] 2.35 µM

COc1ccc(CCC(=O)Nc2nc3ccc(Cl)cc3s2)cc1OC
inactive: Potency [2] | outcome [9] | Potency [8] | Potency [6] | Potency [7]

CN1C(=O)C(Cc2c[nH]c3ccccc23)NC1=S (configuration not stated)
inactive: Potency [2] | outcome [9] | Potency [8] | Potency [3] | Potency [5] | Potency [10] | Potency [6] | Potency [7]

CN(C)c1ccc(-c2nc3ncc(Cl)c(N4CCN(CC(=O)Nc5nccs5)CC4)c3[nH]2)cc1
inactive: Potency [2] | outcome [9]
active: Potency [8] 2.09 µM

COc1nc(C)cnc1NS(=O)(=O)c1cccnc1-c1ccc(-c2nnco2)cc1
inactive: Potency [2] | outcome [9] | Potency [8] | Potency [4] | Potency [5]

Cc1ccc2c(c1)c1c(n2CCc2ccc(C)nc2)CCN(C)C1
inactive: Potency [1] | Potency [2] | Potency [3] | Potency [5] | Potency [6] | Potency [7]

CCN1CCN(c2ccc(Nc3cc(N(C)C(=O)Nc4c(Cl)c(OC)cc(OC)c4Cl)ncn3)cc2)CC1
active: Potency [8] 18.7 µM | Potency [3] 0.0093 µM
inactive: Potency [2] | outcome [9] | Potency [5] | Potency [10] | Potency [7]

Cc1cc2c(cc1C1(c3ccc(C(=O)O)cn3)CC1)C(C)(C)CCC2(C)C
active: Potency [5] 5.26 µM | Potency [10] 26.4 µM
inactive: Potency [2] | outcome [9] | Potency [8] | Potency [7]

CNC(=O)c1cc(Oc2ccc(NC(=O)Nc3ccc(Cl)c(C(F)(F)F)c3)c(F)c2)ccn1
active: Potency [8] 23.5 µM | Potency [5] 5.9 µM | Potency [10] 23.5 µM | Potency [6] 5.26 µM | Potency [7] 10.5 µM
inactive: Potency [2] | outcome [9]

Cc1ccc2c(c1)C(=O)[C@]1(O)CCN(c3ccccc3)C1=N2
inactive: Potency [2] | outcome [9] | Potency [8] | Potency [3] | Potency [6] | Potency [7]

C[C@@H]1CCO[C@H]2Cn3cc(C(=O)NCc4ccc(F)cc4F)c(=O)c(O)c3C(=O)N12
active: Potency [8] 37.2 µM
inactive: Potency [2] | outcome [9]

Cc1cnc(CNC(=O)c2c(=O)c3ccc(N4CCCN(C)CC4)nc3n3c2sc2ccccc23)cn1
inactive: activity, negative = inhibition [2] 4.41% [at 11.6 µM] | redox activity (% of DA3003) [9] -5.5% [at 11.5 µM] | Potency [7]
active: Potency [8] 12.9 µM | Potency [3] 0.457 µM | Potency [5] 0.512 µM | Potency [10] 9.11 µM

Nc1ncnc2c1c(-c1cccc(OCc3ccccc3)c1)cn2C1CC(CN2CCC2)C1 (configuration not stated)
inactive: Potency [1] | Potency [2]
active: Potency [3] 0.372 µM | Potency [5] 14.8 µM | Potency [6] 2.96 µM | Potency [7] 2.96 µM

O=C(Nc1ccc(OC(F)(F)F)cc1)c1sccc1NCc1ccnc2ccccc12
inactive: Potency [2] | outcome [9]
active: Potency [8] 4.69 µM | Potency [3] 5.26 µM | Potency [5] 23.5 µM | Potency [7] 4.69 µM

C=CC(=O)Nc1cccc(Sc2nc(Nc3ccc(N4CCN(C)CC4)cc3)ncc2Cl)c1
inactive: Potency [2] | outcome [9]

O=C(CO)N1CCC(c2[nH]nc(-c3ccc(Cl)cc3)c2-c2ccncn2)CC1
inactive: Potency [2] | outcome [9] | Potency [8] | Potency [3] | Potency [5] | Potency [10] | Potency [7]
